The results in this text go back to PubChem BioAssay.

In assay [1] the target is 6-phosphogluconate dehydrogenase, decarboxylating (Homo sapiens) (UniProt P52209). Nature of the assay: inhibition of human phosphogluconate dehydrogenase – biochemical, recombinant enzyme, NADPH absorbance, primary screen (AID 1159550;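 active means at least 20% inhibition of 6-phosphogluconate dehydrogenase activity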). The following applies: recombinant 6PGD, NADPH absorbance 341 nm; at 10 µM; stronger effect = higher value.
Sequence of 6-phosphogluconate dehydrogenase, decarboxylating (Homo sapiens) (P52209 whole entry, looked up): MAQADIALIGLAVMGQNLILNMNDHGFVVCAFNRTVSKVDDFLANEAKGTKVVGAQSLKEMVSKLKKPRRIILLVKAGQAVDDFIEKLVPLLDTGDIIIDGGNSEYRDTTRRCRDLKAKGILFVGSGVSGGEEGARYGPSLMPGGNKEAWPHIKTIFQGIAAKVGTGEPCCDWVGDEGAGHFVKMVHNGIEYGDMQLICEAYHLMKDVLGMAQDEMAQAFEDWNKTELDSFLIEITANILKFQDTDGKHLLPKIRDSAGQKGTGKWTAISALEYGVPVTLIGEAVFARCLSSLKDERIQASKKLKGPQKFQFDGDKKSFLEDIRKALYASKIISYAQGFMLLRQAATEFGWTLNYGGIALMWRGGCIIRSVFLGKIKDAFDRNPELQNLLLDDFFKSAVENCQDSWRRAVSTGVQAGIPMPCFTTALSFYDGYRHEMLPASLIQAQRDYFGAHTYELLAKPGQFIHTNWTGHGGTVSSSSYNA
In assay [2] the test system is Aerobactin synthetase IucA (Klebsiella pneumoniae hvKP1). Nature of the assay: IucA enzyme inhibition, primary screen, biochemical, Spectrum library (AID 1346200).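 Further: 100% = wells without compound and 0% = wells lacking enzyme.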 The following applies: malachite green pyrophosphate, A620, at 8 µM, stronger effect = lower value.
The target of assay [3] is Mitogen-activated protein kinase 7 (Homo sapiens) (UniProt Q13164). Nature of the assay: Gal4-ERK5 driven luciferase induction – cell-based, HTS, primary screen (AID 1508626;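 active means luciferase signal above three times the same-plate solvent-only control wells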;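 further: luciferase driven by Gal4-ERK5 fusion binding five Gal4 sites before minimal TATA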). The conditions noted are these: HeLa Gal4-ERK5 transactivation, 18 h, at 5 µM, stronger effect = higher value.
Sequence of Mitogen-activated protein kinase 7 (Homo sapiens) (Q13164 whole entry, looked up, the tested form may be a part): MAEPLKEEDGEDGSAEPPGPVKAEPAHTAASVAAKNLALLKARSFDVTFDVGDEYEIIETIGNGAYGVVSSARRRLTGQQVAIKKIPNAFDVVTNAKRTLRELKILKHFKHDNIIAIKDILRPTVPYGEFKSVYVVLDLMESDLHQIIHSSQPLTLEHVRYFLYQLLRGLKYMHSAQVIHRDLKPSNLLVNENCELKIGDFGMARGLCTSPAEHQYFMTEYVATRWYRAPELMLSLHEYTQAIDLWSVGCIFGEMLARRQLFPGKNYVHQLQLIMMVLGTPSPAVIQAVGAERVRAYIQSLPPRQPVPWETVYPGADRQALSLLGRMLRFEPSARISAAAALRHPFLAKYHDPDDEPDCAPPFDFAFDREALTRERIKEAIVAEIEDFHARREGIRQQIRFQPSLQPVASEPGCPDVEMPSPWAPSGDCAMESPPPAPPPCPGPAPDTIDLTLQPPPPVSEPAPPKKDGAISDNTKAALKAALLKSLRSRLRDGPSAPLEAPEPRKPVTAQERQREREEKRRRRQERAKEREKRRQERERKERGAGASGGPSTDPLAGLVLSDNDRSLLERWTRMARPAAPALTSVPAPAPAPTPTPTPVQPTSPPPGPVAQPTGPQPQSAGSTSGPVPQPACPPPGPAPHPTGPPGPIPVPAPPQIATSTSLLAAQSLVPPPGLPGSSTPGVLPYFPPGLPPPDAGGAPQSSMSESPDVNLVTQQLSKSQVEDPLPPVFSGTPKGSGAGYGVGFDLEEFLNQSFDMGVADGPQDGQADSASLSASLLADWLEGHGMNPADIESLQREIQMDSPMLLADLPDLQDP
Assay [4] in a line: P. berghei load reduction in hepatocytes – cell-based, HepG2, luciferase luminescence, HepG2 viability, primary screen (AID 624349; in the data active means parasite load remaining mostly below about 12%, no sharp cut-off; inactive means mostly above about 10%;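 further: 100% = mean of DMSO negative control wells on the same plate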). The conditions noted are these: P. berghei liver stage in HepG2, luciferase luminescence, concentration not given here; parasite load remaining: stronger effect = lower value; viability: measured here: HepG2 viability without parasites.
Assay [5] in a line: viability loss in pontine glioma line – cell-based, SU-DIPG-XVII, MIPE5.0, CellTiter-Glo, qHTS, dose response (AID 1347060; cut-off not given, nearly all actives have AC50 up to about 26 µM). The following applies: CellTiter-Glo ATP luminescence.
A short description of assay [6]: viability loss in pontine glioma line – cell-based, SU-DIPG-XIII, MIPE4.0, CellTiter-Glo, qHTS, dose response (AID 1347061; cut-off not given, nearly all actives have AC50 up to about 37 µM;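 further: cells exposed to compound for 48 hours before readout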). The conditions noted are these: CellTiter-Glo ATP luminescence.
Assay [7] is described as follows: viability loss in pontine glioma line – cell-based, JHH-DIPG-1, MIPE4.0, CellTiter-Glo, qHTS, dose response (AID 1347062; cut-off not given, nearly all actives have AC50 up to about 27 µM). The conditions noted are these: JHH-DIPG-1 viability, CellTiter-Glo ATP luminescence.
Assay [8] can be described thus: viability loss in pontine glioma line – cell-based, SU-DIPG-IV, MIPE4.0, CellTiter-Glo, qHTS, dose response (AID 1347063; cut-off not given, nearly all actives have AC50 up to about 30 µM;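 further: compound exposure lasted 48 hours before the viability readout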). The conditions noted are these: CellTiter-Glo ATP luminescence.
Assay [9] is described as follows: viability loss in pontine glioma line – cell-based, SU-DIPG-XIII, MIPE5.0, CellTiter-Glo, qHTS, dose response (AID 1347064; cut-off not given, nearly all actives have AC50 up to about 23 µM). The conditions noted are these: CellTiter-Glo ATP luminescence.
Assay [10] is described as follows: viability loss in pontine glioma line – cell-based, SU-DIPG-XXV, MIPE5.0, CellTiter-Glo, qHTS, dose response (AID 1347065; cut-off not given, nearly all actives have AC50 up to about 26 µM;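 further: cells exposed to compound for 48 hours before ATP readout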). The conditions noted are these: CellTiter-Glo ATP luminescence.
Assay [11] in a line: JHH-DIPG-1 glioma cell viability, MIPE5.0 library, CellTiter-Glo luminescence, qHTS (AID 1347067; cut-off not given, nearly all actives have AC50 up to about 26 µM;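 further: cells exposed to compound for 48 hours before readout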). The conditions noted are these: JHH-DIPG-1 glioma viability, CellTiter-Glo ATP luminescence.
Assay [12] is described as follows: growth inhibition of DIPG cells – cell-based, MIPE5.0 library, qHTS (AID 1347068; cut-off not given, nearly all actives have IC50 up to about 30 µM). The conditions noted are these: SU-DIPG-XXV viability.
Assay [13] in a line: viability loss with induced miR-34 in A549 – imaging, A549 dox-inducible miR-34, nuclei and caspase counts, primary screen (AID 1347080;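 active means compounds whose cell count with miR-34 switched on is under 0.7 times the count with it off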). The conditions noted are these: A549 miR-34 inducible, Hoechst nuclei count, 48 h.
Assay [14] is described as follows: compounds altering HSF1 focus formation in cells – imaging, Selleck Cancer Library (AID 1347162; in the data active means plate-normalised HSF1 focus index below about 0.46). The conditions noted are these: human cells, HSF1 nuclear foci imaging, at 10 µM; SSMD: measured here: HSF1 foci SSMD mean; cell count: measured here: cell number; plate-normalised HSF1 focus index: stronger effect = lower value.
Assay [15] can be described thus: MELAS cybrid and Rieske KO viability enhancers – cell-based, MELAS cybrids, Rieske KO mouse fibroblasts, CellTiter-Glo, primary screen (AID 1508586;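 active means mean z-score across replicates of 1.96 or higher in either the MELAS or the Rieske mutant cell line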;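 further: z relative to plate mean and SD of compound and empty wells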). The conditions noted are these: low glucose.
Assay [16] deals with NAD(+) hydrolase SARM1 (Homo sapiens) (UniProt Q6SZW1). Nature of the assay: blocking NAD cleavage by SARM1 SAM-TIR – cell lysate, NAD-Glo luminescence (AID 1508614;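 active means compound whose remaining NAD level is above about 45 nM, limit read from the data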). The conditions noted are these: SAM-TIR HEK293T lysate NADase, at 1 µM, stronger effect = higher value.
Sequence of NAD(+) hydrolase SARM1 (Homo sapiens) (Q6SZW1 whole entry, looked up): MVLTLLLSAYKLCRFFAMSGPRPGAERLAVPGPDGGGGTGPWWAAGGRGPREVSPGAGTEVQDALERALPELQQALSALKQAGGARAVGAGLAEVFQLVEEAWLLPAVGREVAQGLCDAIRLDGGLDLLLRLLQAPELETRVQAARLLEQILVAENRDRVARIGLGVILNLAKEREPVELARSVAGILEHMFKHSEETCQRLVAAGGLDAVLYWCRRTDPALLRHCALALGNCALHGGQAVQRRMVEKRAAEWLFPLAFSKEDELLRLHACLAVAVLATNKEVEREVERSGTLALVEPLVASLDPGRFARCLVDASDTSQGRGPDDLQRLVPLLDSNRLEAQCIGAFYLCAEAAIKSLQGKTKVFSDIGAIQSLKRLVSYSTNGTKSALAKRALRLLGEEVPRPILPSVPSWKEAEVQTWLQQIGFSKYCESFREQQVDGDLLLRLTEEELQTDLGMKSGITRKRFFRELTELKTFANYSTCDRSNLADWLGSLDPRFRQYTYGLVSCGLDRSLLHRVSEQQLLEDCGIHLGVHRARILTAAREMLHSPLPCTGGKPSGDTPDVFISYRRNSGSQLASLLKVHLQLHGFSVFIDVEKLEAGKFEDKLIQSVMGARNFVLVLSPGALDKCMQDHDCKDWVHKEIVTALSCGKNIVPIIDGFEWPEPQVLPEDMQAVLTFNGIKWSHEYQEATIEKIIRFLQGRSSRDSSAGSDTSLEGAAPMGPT
A short description of assay [17]: galactose survival enhancers in mitochondrial complex I cybrids – cell-based, galactose medium, ATP luminescence, primary screen (AID 1645843;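 active means z-score of at least 1.8 in each of two replicates, scored against plate mean and spread of sample wells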;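 further: positive z means more ATP and so rescue of galactose-driven cybrid death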). The conditions noted are these: complex I mutant cybrid cells, 72 h, stronger effect = higher value.
A short description of assay [18]: blockers of polyQ-driven CASP3 activation – cell-based (AID 1583). The conditions noted are these: polyglutamine-induced caspase-3 activation, cell assay; stronger effect = higher value;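 tested at 10 µM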.
A short description of assay [19]: yeast 75Q aggregation reduction – 75Q-TubU reporter (AID 1593). The conditions noted are these: Yeast 75Q polyglutamine aggregation reporter.
Assay [20] in a line: restoration of touch response, mutant HTT neurons – whole organism, C. elegans mechanosensory neurons, N-terminal huntingtin (AID 1599). The following applies: C. elegans polyQ-huntingtin mechanosensory neurons, stronger effect = higher value.
Assay [21] is described as follows: blockers of cytochrome c efflux from mitochondria – biochemical, purified mitochondria (AID 1603).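 Further: mouse liver mitochondria challenged with calcium chloride; signal normalized to the plate average as 100%.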 The following applies: stronger effect = lower value.
Assay [22] in a line: polyglutamine aggregate formation blockers (AID 1604). The conditions noted are these: polyglutamine-induced protein aggregation inhibition assay; stronger effect = higher value; tested at 2.5 µM.
Assay [23] is described as follows: glutamate transport activators, MN-1 cells, MN-1 cell line (AID 1612).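 Further: tested at 1 µM final; 0% = mean of DMSO vehicle wells on each plate; positive means more glutamate uptake than control and negative means less.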 The following applies: MN-1 motor neuron cells, stronger effect = higher value.
The nature of assay [24]: 75Q-TubH aggregate inhibition, S. cerevisiae, yeast (AID 1616). The conditions noted are these: S. cerevisiae 75Q-TubH polyglutamine aggregation suppression; stronger effect = higher value.
Assay [25] in a line: antimalarial activity against Dd2 strain (AID 2302;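 active means growth inhibition above 50% at the single 2 µM test dose, taken to imply half-maximal potency below 2 µM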;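 further: 0% = DMSO untreated growth and 100% = chloroquine plus artemisinin killed control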). The conditions noted are these: P. falciparum Dd2 in RBCs, LDH growth readout, 72 h; at 2 µM; stronger effect = higher value.
The nature of assay [26]: human hepatoma cell viability loss – ATP luminescence, cytotoxicity control for P. falciparum antimalarial project, primary screen (AID 2303;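 active means inhibition above 50%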;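 further: 0% = DMSO wells and 100% = digitonin-killed cells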). The following applies: HepG2 viability, 24-48 h, at 10 µM, stronger effect = higher value.
In assay [27] the target is L-lactate dehydrogenase (Plasmodium falciparum (isolate CDC / Honduras)) (UniProt Q27743). The experiment in a line: PfLDH activity inhibition – cell lysate, 3D7 strain, counter-screen for P. falciparum growth inhibition project (AID 2304).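 Further: 0% = vehicle and 100% = reference inhibitor.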 The following applies: P. falciparum 3D7 crude extract, LDH APAD/NBT absorbance; at 2 µM; stronger effect = higher value.
Sequence of L-lactate dehydrogenase (Plasmodium falciparum (isolate CDC / Honduras)) (Q27743 whole entry, looked up): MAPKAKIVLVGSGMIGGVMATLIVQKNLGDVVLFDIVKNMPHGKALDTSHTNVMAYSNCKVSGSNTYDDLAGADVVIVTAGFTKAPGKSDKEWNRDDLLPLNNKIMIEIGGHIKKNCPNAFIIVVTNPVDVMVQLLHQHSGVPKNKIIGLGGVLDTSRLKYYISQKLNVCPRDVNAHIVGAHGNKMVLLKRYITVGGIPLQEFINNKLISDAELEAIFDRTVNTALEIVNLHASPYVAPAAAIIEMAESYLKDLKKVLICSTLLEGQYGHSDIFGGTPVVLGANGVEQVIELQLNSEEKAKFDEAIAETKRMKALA
The target in assay [28] is Calcium-dependent protein kinase 1 (Plasmodium falciparum (isolate 3D7)) (UniProt P62344). Nature of the assay: PfCDPK1 kinase inhibitors, biochemical, TCAMS library (AID 1159585; cut-off not given, nearly all actives have IC50 up to about 0.98 µM;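 further: inhibitors leave more ATP so luminescence rises with inhibition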). The conditions noted are these: recombinant PfCDPK1, Kinase-Glo ATP depletion luminescence.
Sequence of Calcium-dependent protein kinase 1 (Plasmodium falciparum (isolate 3D7)) (P62344 whole entry, looked up): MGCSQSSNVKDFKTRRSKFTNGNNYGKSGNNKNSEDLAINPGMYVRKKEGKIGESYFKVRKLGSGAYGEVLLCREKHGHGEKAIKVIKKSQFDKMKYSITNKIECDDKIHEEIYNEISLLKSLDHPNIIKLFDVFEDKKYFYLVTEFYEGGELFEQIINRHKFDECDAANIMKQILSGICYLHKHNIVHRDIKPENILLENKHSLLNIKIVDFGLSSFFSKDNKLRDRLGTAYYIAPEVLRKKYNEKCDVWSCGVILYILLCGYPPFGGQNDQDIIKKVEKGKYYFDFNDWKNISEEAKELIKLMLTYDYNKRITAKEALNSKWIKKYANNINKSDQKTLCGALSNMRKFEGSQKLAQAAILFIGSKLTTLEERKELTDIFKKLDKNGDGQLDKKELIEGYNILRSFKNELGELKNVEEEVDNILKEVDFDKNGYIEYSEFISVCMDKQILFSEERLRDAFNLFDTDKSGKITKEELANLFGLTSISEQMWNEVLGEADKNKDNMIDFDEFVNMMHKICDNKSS
The target in assay [29] is Plasmodium falciparum protein kinase 6 (PK6, PF3D7_1337100) (UniProt Q8IDW1). Nature of the assay: PfPK6 kinase inhibitors, biochemical, TCAMS library (AID 1159586). The following applies: recombinant PfPK6, Kinase-Glo ATP depletion luminescence.
Sequence of Plasmodium falciparum protein kinase 6 (PK6, PF3D7_1337100) (Q8IDW1 1-305): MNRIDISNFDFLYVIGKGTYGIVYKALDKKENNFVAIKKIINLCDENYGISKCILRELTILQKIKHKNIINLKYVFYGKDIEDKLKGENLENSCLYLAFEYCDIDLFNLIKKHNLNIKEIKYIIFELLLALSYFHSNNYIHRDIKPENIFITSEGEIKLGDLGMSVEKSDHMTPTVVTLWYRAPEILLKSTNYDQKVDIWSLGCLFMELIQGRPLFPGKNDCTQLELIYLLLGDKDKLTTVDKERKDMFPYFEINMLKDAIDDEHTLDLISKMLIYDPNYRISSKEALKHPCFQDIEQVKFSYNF
Assay [30] addresses Protein kinase 7 (PK7), Plasmodium falciparum 3D7 (PF3D7_0213400) (UniProt Q7YTF7). The experiment in a line: inhibition of Plasmodium PK7 catalytic activity – biochemical, TCAMS antimalarial set, Kinase-Glo luminescence (AID 1159587). The following applies: recombinant PfPK7, Kinase-Glo ATP depletion luminescence.
The target in assay [31] is Calcium-dependent protein kinase 4 (Plasmodium falciparum (isolate 3D7)) (UniProt Q8IBS5). The experiment in a line: PfCDPK4 kinase inhibitors, biochemical, TCAMS library (AID 1159588; cut-off not given, nearly all actives have IC50 up to about 0.91 µM). The following applies: recombinant PfCDPK4, Kinase-Glo ATP depletion luminescence.
Sequence of Calcium-dependent protein kinase 4 (Plasmodium falciparum (isolate 3D7)) (Q8IBS5 whole entry, looked up): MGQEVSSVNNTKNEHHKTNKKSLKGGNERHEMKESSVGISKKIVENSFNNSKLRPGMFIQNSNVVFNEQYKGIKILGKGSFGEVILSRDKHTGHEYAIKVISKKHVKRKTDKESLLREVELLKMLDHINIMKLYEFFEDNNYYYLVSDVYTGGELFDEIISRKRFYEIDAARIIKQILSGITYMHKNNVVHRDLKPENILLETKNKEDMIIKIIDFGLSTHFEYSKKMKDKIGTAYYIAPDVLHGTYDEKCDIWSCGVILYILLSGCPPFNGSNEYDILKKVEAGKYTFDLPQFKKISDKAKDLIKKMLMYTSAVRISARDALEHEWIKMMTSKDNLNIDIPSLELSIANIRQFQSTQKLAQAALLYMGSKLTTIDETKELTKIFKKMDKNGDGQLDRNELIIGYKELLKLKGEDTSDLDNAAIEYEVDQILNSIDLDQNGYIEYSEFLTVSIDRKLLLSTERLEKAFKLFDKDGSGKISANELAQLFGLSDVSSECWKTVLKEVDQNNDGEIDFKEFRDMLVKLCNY
Assay [32] can be described thus: blockers of cellular phospholipid synthesis – cell-based, LOPAC library, screen 4, primary screen (AID 1347384). The following applies: animal cells, phospholipid biosynthesis inhibition screen; at 10 µM.
[33] abbreviates: measured here: relative caspase fold change +Dox/-Dox.
Setting [34] is: measured here: total cells with miR-34 induction, stronger effect = lower value.
The mark [35] stands for this setting: measured here: total cells without miR-34 induction.

Several values for one entry are separate records, joined by “and”; a condition that tells them apart may be missing. Equal values may be shown once. Results filed as inconclusive are left out. For part of these data: Results with a measured potency or affinity are listed apart. Activity calls are given as the source filed them. Unless noted, how the calls were made is not given here.

Sequence of Protein kinase 7 (PK7), Plasmodium falciparum 3D7 (PF3D7_0213400) (Q7YTF7 1-343): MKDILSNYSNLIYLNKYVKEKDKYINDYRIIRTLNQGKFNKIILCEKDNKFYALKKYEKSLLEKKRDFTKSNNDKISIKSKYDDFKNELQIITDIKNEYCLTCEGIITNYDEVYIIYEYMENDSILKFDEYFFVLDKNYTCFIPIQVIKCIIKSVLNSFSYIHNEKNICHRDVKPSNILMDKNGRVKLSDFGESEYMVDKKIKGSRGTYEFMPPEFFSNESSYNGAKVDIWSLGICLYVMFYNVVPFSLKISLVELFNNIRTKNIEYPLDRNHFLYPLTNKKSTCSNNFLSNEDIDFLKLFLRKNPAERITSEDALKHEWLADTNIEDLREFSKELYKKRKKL

Turning to `COc1ccc([C@H]2Oc3c(I)c(OC)cc(OC)c3C[C@@H]2O)cc1OC`, the inhibition in assay [1] was 14.5% (inactive). In assay [2], the activity remaining is 103% (inactive). Further, the luciferase signal in assay [3] was 44 AU (inactive).

In the case of `C[C@]12CCC(=O)C(O)=C1CC[C@@H]1[C@@H]2CC[C@]2(C)C(=O)CC[C@@H]12`, the parasite load remaining in assay [4] is 20.3% (inactive). In assay [4], this compound had a viability of 80.5%. For the same compound, the inhibition in assay [1] was -18.3% (inactive). Further, the call in assay [5], in [6], in [7], in assay [8], in assay [9] and in assay [10] was inactive. Besides, the compound was called inactive in assay [11] and in assay [12]. Also, the fold change in assay [13] (stronger effect = lower value) is 0.801 (inactive); in assay [13] (setting [33]) it was 1.62. In addition, the cell count was found to be 8120 in assay [13] (setting [34]), 10100 in assay [13] (setting [35]) and 6710 in [14]. The compound also returned an SSMD in assay [14] of 1.39. Moreover, the plate-normalised HSF1 focus index in [14] is 1.07 (inactive). For the same compound, the z-score in assay [15] (MELAS cybrid survival, CellTiter-Glo 48 h, stronger effect = higher value) is 1.07 (inactive) and 0.415 (inactive); in [15] (Rieske KO mouse fibroblast survival, CellTiter-Glo 72 h), -0.144 and -0.532; in [17] it was 0.27 (inactive). Further, the remaining NAD in assay [16] was 10 nM (inactive). In addition, the luciferase signal in [3] is 48 AU (inactive).

As for `CC(=O)O[C@@H]1CC2C(C)(C)[C@H](O)C=C[C@]2(C)C2CC[C@]3(C)C(=CC(=O)O[C@H]3c3ccoc3)[C@@]21C` (some centres undefined), in assay [1], the inhibition is -4.71% (inactive). In assay [2], the activity remaining is 105% (inactive). Besides, the luciferase signal in [3] is 120 AU (inactive).

Turning to `CCC(C)[C@H]1O[C@]2(C=C[C@@H]1C)C[C@@H]1C[C@@H](C/C=C(\C)[C@@H](OC3C[C@H](OC)C(O[C@H]4C[C@H](OC)[C@@H](O)[C@H](C)O4)[C@H](C)O3)[C@@H](C)/C=C/C=C3\CO[C@@H]4[C@H](O)C(C)=C[C@@H](C(=O)O1)[C@]34O)O2` (some centres undefined), the inhibition in assay [18] was -42.7%; in assay [1] it was -3.19% (inactive). This compound also gave a score in assay [19] of 1.47. In addition, the rescue above control in assay [20] came to 0. Further, the cytochrome c release ratio in [21] stood at 4.06. The compound also showed an inhibition of aggregation in [22] of 43.1%. Also, in [23], the glutamate uptake change was -28.6%. In [24], the aggregation suppression score turned out to be 1.02. Moreover, in [4], the parasite load remaining was 83.1% (inactive) and 34.5% (inactive). Moreover, the viability in assay [4] was 68% and 87%. Moreover, in [2], the activity remaining was 106% (inactive). The figures for the fold change in assay [13] (stronger effect = lower value) and in assay [13] (setting [33]) were 1.11 (inactive) and 1.23, respectively. Moreover, the cell count worked out at 3700 in assay [13] (setting [34]) and 3330 in assay [13] (setting [35]).

Regarding `C=CC12CCN(CC1)C(C(O)c1ccnc3ccc(OC)cc13)C2` (centres undefined), the growth inhibition in [25] is 72% (active). Further, the results for the inhibition in [26] and in [27] were -6% (inactive) and -9% (inactive), respectively. The result in [28], in [29], in assay [30] and in assay [31] was inactive.

Regarding `CC(=O)OCC1=C(C(=O)O)N2C(=O)[C@@H](NC(=O)CCC[C@@H](N)C(=O)O)[C@H]2SC1`, the inhibition in assay [1] was -2.43% (inactive). In assay [32], the call was inactive. For the same compound, the remaining NAD in assay [16] is 10 nM (inactive).
